Data: PubChem BioAssay (NCATS)
Inconclusive results are not listed. Where a call stands in place of a potency, no number is given. The source made the active and inactive calls. The call rests on the fitted dose curve; in most records, active means well fitted inhibition curve with a large enough effect; inconclusive means small, poorly fitted or top-dose-only effect; inactive means no such curve, though single readings can be large or run the other way.

Assay: NS1 protein of Zika virus - qHTS assay to identify small molecule inhibitors in human HEK 293 cells (AID 1347053); further: nearly all actives have a fitted effect of over 55% in size
Conditions: HEK293 ZIKV MR766 infection, NS1 TR-FRET, 24 h; series mostly up to 46.1 µM
Method in brief: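 Compound-treated (1 h pre-infection) HEK 293 cells infected with ZIKV MR766, MOI = 0.5; after 24 h at 37 C, NS1 read by TR-FRET; data normalized to uninfected and infected controls.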

Structure (SMILES) | Potency
OCCOCCN1CCN(C(c2ccccc2)c2ccc(Cl)cc2)CC1 (configuration not stated) | inactive
CN(C)CCCOC1(Cc2ccccc2)CCCCCC1 | inactive
CCN(CC)CCN | inactive
C[C@H](N)C(=O)N[C@@H](C)C(=O)NC1[C@H]2CN(c3nc4c(cc3F)c(=O)c(C(=O)O)cn4-c3ccc(F)cc3F)C[C@@H]12 (some centres not stated) | inactive
CN(C)CCN1CCN(c2cccc(Cl)c2)C1=O | inactive
CCC[C@H](N[C@@H](C)C(=O)N1[C@H](C(=O)O)C[C@@H]2CCCC[C@@H]21)C(=O)OCC | inactive
CC(=O)Oc1ccc(C2(c3ccc(OC(C)=O)cc3)Oc3ccccc3NC2=O)cc1 | inactive
Nc1ncnc2c1ncn2Cc1c(F)cccc1Cl | inactive
COc1c(C)c2c(c(O)c1C/C=C(\C)CCC(=O)OCCN1CCOCC1)C(=O)OC2 | inactive
CC(=O)N1CCN(c2ccc(O)cc2)CC1 | inactive
COc1ccc2c(c1)c(CC(=O)OC/C=C(\C)CC/C=C(\C)CCC=C(C)C)c(C)n2C(=O)c1ccc(Cl)cc1 | inactive
CCCOc1ccc2c(c1)CC[C@@H]1[C@@H]2CC[C@]2(C)C(OC)CC[C@@H]12 (some centres not stated) | inactive
CC[N+]1(CC)CCC(=C(c2ccccc2)c2ccccc2)C1C (configuration not stated) | inactive
O=C1[C@@H]2[C@H]3CC[C@H](C3)[C@@H]2C(=O)N1CCCCN1CCN(c2ncccn2)CC1 | inactive
CCOC(=O)NNc1nncc2ccccc12 | inactive
O=C1NC(c2ccccc2)(c2ccccc2)C(=O)N1COP(=O)(O)O | inactive
CC(CC1c2ccccc2CCc2ccccc21)CN(C)C (configuration not stated) | inactive
C[C@H]1C[C@@H]2[C@H]([C@@H](O)C[C@@]3(C)[C@H]2CC[C@]3(O)C(=O)CO)[C@@]2(C)C=CC(=O)C=C12 | inactive
CC(C)NC(=O)c1ccc(C=O)cc1 | inactive

Structure (SMILES) | Potency
CCc1cccc2c(CCO)c[nH]c12 | inactive
CN(C)[C@@H]1C(=O)C(C(N)=O)=C(O)[C@@]2(O)C(=O)C3=C(O)c4c(O)cccc4C[C@H]3C[C@@H]12 | inactive
CC(C)(C)c1cc(C=O)cc(C(C)(C)C)c1O | inactive
Cc1cc(O)c(C)c(C)c1O | inactive
CC(C)(Oc1ccc(Cl)cc1)C(=O)OCCCOC(=O)C(C)(C)Oc1ccc(Cl)cc1 | inactive
CC(=O)c1cc2ccccc2s1 | inactive
CC1(C)O[C@@H]2C[C@H]3[C@@H]4C[C@H](F)C5=CC(=O)C=C[C@]5(C)[C@@]4(F)[C@@H](O)C[C@]3(C)[C@]2(C(=O)CO)O1 | inactive
O=C(O)Cn1cnnn1 | inactive
COc1ccc2nc(SCc3ncc(C)c(OC)c3C)[nH]c2c1 | inactive
CC(C)=CCC/C(C)=C/CC/C(C)=C/C(=O)OCC(=O)[C@@]1(O)CC[C@H]2[C@@H]3CCC4=CC(=O)C=C[C@]4(C)[C@H]3[C@@H](O)C[C@@]21C | inactive
CC(=O)[C@@]1(O)CC[C@H]2[C@@H]3C[C@H](C)C4=CC(=O)CC[C@]4(C)[C@H]3CC[C@@]21C | inactive
CCCC(=O)O[C@]1(C(=O)CC)CC[C@H]2[C@@H]3CCC4=CC(=O)CC[C@]4(C)[C@H]3[C@@H](O)C[C@@]21C | inactive
NC(=O)NS(=O)(=O)c1ccc(Cl)cc1 | inactive
CCC1(c2cnc[nH]2)Cc2ccccc2C1 | inactive
Cc1oc(=O)oc1COC(=O)[C@@H]1N2C(=O)[C@@H](NC(=O)[C@H](N)c3ccccc3)[C@H]2SC1(C)C | inactive
CC(=O)O[C@@H]1CC2C3CCc4cc(OC(=O)c5ccccc5)ccc4C3CCC2(C)[C@H]1OC(C)=O (some centres not stated) | inactive
C/C(=C1\CCOC(=O)S1)N(C=O)Cc1cnc(C)nc1N | inactive
CCCc1c2oc(C(=O)O)cc(=O)c2cc2c(=O)cc(C(=O)O)n(CC)c12 | inactive
